Among all 310,000 compounds or so, about 14,000 (4.5%) showed an effect of 50% or more. The effect is printed as a negative number. Many of the other results were omitted from the sample, so strong results are more common in it than they were.
Target: human ether-à-go-go-related gene (hERG) potassium channel (human, UniProt Q12809)
Test: primary screen, population patch clamp on CHO cells stably expressing hERG; higher = less effect of the substance
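Further: peak tail current of the secondary pulse compared with the same well before compound.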

Chain of human ether-à-go-go-related gene (hERG) potassium channel (Q12809 whole entry, looked up): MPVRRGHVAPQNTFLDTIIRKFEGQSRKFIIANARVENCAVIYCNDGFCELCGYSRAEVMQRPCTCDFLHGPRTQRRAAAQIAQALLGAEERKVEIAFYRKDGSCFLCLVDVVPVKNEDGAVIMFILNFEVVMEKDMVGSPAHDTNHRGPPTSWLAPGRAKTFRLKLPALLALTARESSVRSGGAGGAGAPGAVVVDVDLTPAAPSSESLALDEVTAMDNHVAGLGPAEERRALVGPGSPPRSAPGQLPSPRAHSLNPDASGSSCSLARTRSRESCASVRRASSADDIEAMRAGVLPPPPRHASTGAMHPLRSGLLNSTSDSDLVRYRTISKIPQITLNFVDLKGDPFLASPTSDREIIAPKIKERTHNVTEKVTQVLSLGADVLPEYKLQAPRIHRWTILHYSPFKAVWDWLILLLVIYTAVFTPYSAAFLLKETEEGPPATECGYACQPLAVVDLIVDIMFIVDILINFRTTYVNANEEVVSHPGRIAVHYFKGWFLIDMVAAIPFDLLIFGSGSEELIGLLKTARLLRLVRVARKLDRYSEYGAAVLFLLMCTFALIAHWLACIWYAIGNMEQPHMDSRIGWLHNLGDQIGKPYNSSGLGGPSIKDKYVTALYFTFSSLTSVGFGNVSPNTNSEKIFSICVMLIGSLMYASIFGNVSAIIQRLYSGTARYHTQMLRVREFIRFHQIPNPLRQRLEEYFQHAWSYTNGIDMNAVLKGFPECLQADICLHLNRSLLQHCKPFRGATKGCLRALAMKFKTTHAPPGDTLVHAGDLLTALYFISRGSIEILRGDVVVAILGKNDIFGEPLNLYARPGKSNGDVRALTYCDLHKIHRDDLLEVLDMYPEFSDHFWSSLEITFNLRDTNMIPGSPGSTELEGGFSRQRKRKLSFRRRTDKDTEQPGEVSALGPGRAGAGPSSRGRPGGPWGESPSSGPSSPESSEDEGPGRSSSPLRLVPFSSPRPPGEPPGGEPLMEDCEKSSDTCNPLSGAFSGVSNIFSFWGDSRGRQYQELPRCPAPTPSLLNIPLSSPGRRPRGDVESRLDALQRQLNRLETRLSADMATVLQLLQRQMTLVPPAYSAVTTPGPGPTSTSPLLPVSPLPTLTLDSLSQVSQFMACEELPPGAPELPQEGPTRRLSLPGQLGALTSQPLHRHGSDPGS

Structure (SMILES) | hERG current change (%, negative = inhibition) at 10uM
Cc1ccc(C(=O)N2CCCC(Nc3ccc(F)cc3)C2)cc1C (stereo not drawn) | 0.463%
COc1nc(NCCN2CCOCC2)nc(Nc2ccccc2)n1 | -50.5%
Cc1cc(C)c2c(n1)nn1c(N3CCN(c4ccccc4)CC3)cc(C)nc21 | 4.66%
CCC(C)N(C(=O)CN1C(=O)NC2(CCc3ccccc32)C1=O)C1CCS(=O)(=O)C1 (stereo not drawn) | -3.41%
Cc1ccc(-c2nc3c(c(=O)c4ccccc4n3C)c(=O)n2Cc2ccco2)cc1 | 2.18%
COc1cccc(CCNCc2c(F)cccc2F)c1.O=C(O)C(=O)O | -15.1%
Cc1ccc(OCCCNCCO)c(Br)c1.O=C(O)C(=O)O | -10.5%
N#CC1(NC(=O)COc2ccc3oc4ccccc4c3c2)CCCCC1 | 12.1%
CCCn1c(N)c(C(=O)CSc2nnnn2-c2ccc(O)cc2)c(=O)n(C)c1=O | 5.2%
O=C(NC(=S)NC1CCSC1=O)c1cccs1 (stereo not drawn) | 15.9%
COc1ccc(-c2[nH]ncc2[C@@H]2C[C@H]3CN(Cc4ccccc4C)C(=O)[C@]34CCCN24)cc1 | -51.7%
CC(C)C(=O)Nc1sc2c(c1C#N)CCCCC2 | 9.53%
O=C(Nc1cccc(F)c1)N1CCN(C/C=C/c2ccccc2)CC1 | -59%
CCCCn1c(NC(=O)c2ccc(Br)o2)c(S(=O)(=O)c2ccccc2)c2nc3ccccc3nc21 | -0.885%
Cc1ccc(CN2CCN(Cc3ccc4c(c3)OCCO4)CC2CCO)cc1 (stereo not drawn) | -39.8%
O=C(Nc1ccc(F)cc1)N1CCN(c2nc3ccccc3s2)CC1 | 1.48%
C=CCNC(=O)c1ccc2nc(-c3ccccc3)c(-c3ccccc3)nc2c1 | -15.4%
CCCN(Cc1nnc(-c2cccs2)o1)C(=O)c1cccc(S(=O)(=O)N2CCOCC2)c1 | -25.3%
Cl.Cn1nnnc1SCCNCc1ccccc1OCc1ccc(F)cc1 | -29.6%
Cc1ccc(C)c(S(=O)(=O)N2CCN(CC(=O)Nc3ccc([N+](=O)[O-])cc3)CC2)c1 | -40.7%
COc1cc(/C=N/NS(=O)(=O)c2ccc(Br)cc2)ccc1O | 1.58%

Structure (SMILES) | hERG current change (%, negative = inhibition) at 10uM
Nc1nonc1OCCN1CCN(c2ccc([N+](=O)[O-])c3cccnc23)CC1 | -71.7%
Cc1cccc2sc(N3CCN(C(=O)c4cccs4)CC3)nc12 | -9.51%
COc1c(F)c(F)c(C(=O)Nc2ccccc2N2CCN(C(=O)C(C)C)CC2)c(F)c1F | 6.51%
CCn1c(N2CCN(C(=O)Nc3ccc(F)cc3)CC2)nc2ccccc21 | -68.2%
CCOc1nc(NCCO)nc(Nc2ccc([N+](=O)[O-])cc2)n1 | -9.66%
CSc1ccc(C(=O)C2CCCN(C(=O)c3cc(C)n(C)n3)C2)cc1 (stereo not drawn) | -7.88%
O=C(NC(Cc1ccccc1)C(=O)O)/C(=C\c1ccc(F)cc1)NC(=O)c1ccccc1 (stereo not drawn) | 11.1%
O=[N+]([O-])c1ccccc1S(=O)(=O)N1CCN(Cc2ccccc2)CC1 | -34.6%
Cc1ccc(-c2csc(NC(=O)CCNC(=O)c3ccccc3Cl)n2)cc1 | 1.5%
C=C1CCN([C@H](C(=O)NCc2ccccc2)C(C)C)S(=O)(=O)c2ccccc21 | 3.33%
CCN1CCN(c2nc3c(C)cccn3c(=O)c2/C=C(\C#N)S(=O)(=O)c2ccccc2)CC1 | -15.7%
COc1ccc(CN2CCN(C)CC2)cc1OCc1ccccc1 | -19%
Cc1cccn2c(=O)c3cc(C#N)c(=NC(=O)c4ccco4)n(Cc4ccco4)c3nc12 | -55.4%
Cl.O=C(CNC1=NCCC1)c1ccc(Cl)cc1 | -12.2%
O=C(CCNS(=O)(=O)c1cccs1)N1CCN(c2cccc(Cl)c2)CC1 | -10.3%
CCN(C(=O)COc1cccnc1[N+](=O)[O-])C1CCS(=O)(=O)C1 (stereo not drawn) | -0.18%
COc1ccc(CNC(=O)CN2CCN(c3ccccc3)CC2)cc1 | 3.65%
CN1CCN(CC2(O)CCN(S(=O)(=O)c3ccc(Cl)cc3)CC2)CC1 | -36%
CN(CC(=O)Nc1ccc(F)c(F)c1F)C(=O)c1ccc(-n2cncn2)cc1 | -63.8%
O=C(N/N=C/c1ccc([N+](=O)[O-])o1)c1cc(-c2ccc(-c3ccccc3)cc2)nc2ccccc12 | 17.7%
COc1ccc(OCC(O)CNC(=O)c2ccc(OC)cc2)cc1 (stereo not drawn) | 14.9%

Structure (SMILES) | hERG current change (%, negative = inhibition) at 10uM
CCOC(=O)C1(CCOc2ccccc2)CCN(Cc2ccc(O)cc2)CC1 | -85.1%
Cc1cc(C)c2nc3nc(C)cc(C)c3c(N)c2c1 | -65.5%
COc1cccc2c(N/N=C/c3ccco3)cc(C)nc12 | -5.81%
CC1CCN(CCc2nc3cc(NC(=O)Nc4ccccc4)ccc3n2C)CC1 | -44.4%
O=C(CSc1ncccc1-c1nc2ccccc2[nH]1)Nc1ccc2c(c1)OCCO2 | -30.8%
COc1cc(C(=O)NCCCc2nc3ccccc3n2Cc2cc(C)ccc2C)cc(OC)c1OC | -33.6%
COc1cccc(NC(=O)C(Sc2nc3ccccc3c(=O)n2CC(C)C)c2ccccc2)c1 (stereo not drawn) | 11.8%
O=C(NCCN1CCOCC1)c1cccc(NS(=O)(=O)c2ccc(Br)cc2)c1 | -34.3%
CCc1ccc(-c2nnn(Cc3nc4ccccc4s3)n2)cc1 | -10.3%
CS(=O)(=O)N(Cc1ccccc1)c1ccc(C(=O)NCCSCc2ccco2)cc1 | -18%
COc1ccc(CN2CCN(Cc3ccco3)CC2)cc1OC.O=C(O)C(=O)O | 1.22%
CC(=O)N1CCN(C(=O)CSc2cc(C)c(Br)cc2C)CC1 | 3.18%
Cc1cc(OCc2cc(C(=O)N3CCC(Oc4cccnc4)CC3)no2)cc(C)c1Cl | 9.06%
COCCN1CCC(CNCc2cn(-c3cc(C)ccc3C)nc2-c2ccccc2)C1 (stereo not drawn) | -18%
Cc1cccn2c(=O)c3cc(C(=O)NCC4CCCO4)c(=N)n(CCc4ccccc4)c3nc12 (stereo not drawn) | -76.7%
COc1ccc(OC)c(NC(=O)C2CCN(c3cc(-c4ccccc4)nc4ncnn34)CC2)c1 | -10.8%
Clc1ccc(-c2c[n+](Cc3ccc(Cl)cc3Cl)c3n2CCCCC3)cc1.[Br-] | -66%
COc1ccccc1NC(=S)N(CCN1CCCCCC1)Cc1cccs1 | -55.3%
OCCN1CCOCCOc2ccccc2OCCOCC1 | 1.57%
COc1cccc(-c2cn(-c3cccc(C(F)(F)F)c3)c(=S)[nH]2)c1 | 20.4%
O=C(CSc1nc2scc(-c3ccccc3)c2c(=O)[nH]1)NCCc1ccccc1 | -1.09%

Structure (SMILES) | hERG current change (%, negative = inhibition) at 10uM
Cc1cccc(OCC(=O)N2CCN(C(=O)COc3ccc(Cl)cc3)CC2)c1 | -72.2%
O=C1COc2ccc(S(=O)(=O)CCC(=O)NC3CCCCC3)cc2N1 | 11.8%
COc1ccc(N2CCOCC2)c(NC(=O)c2ccco2)c1 | -73.1%
CCOC(=O)C1(CCOC)CCN(Cc2ccc(C3CCCCO3)s2)CC1 (stereo not drawn) | -21.4%
COc1ccc(C(=O)NC2CC(C)(C)Cc3c2cnn3-c2ccccc2C)o1 (stereo not drawn) | -30.5%
CCn1c(-c2ccccc2)c[nH]c1=S | 15.4%
CC(C)CCn1c(=O)c2sccc2n2c(CCCC(=O)N3CCN(c4ccccn4)CC3)nnc12 | -65%
Cc1ccc2c(CN3CCC(C)CC3)cc(=O)oc2c1 | -50%
CCS(=O)(=O)Nc1cccc(-c2ccc3nnc(-c4cccnc4)n3n2)c1 | -4.03%
Cc1noc(C)c1C(=O)NCc1ccco1 | 0.0994%
COc1ccc(CCC(C)Nc2cccc(C)c2)cc1 (stereo not drawn) | 4.48%
CSc1cc(C)n(-c2ccc(Cl)cc2)c(=S)c1C(C)=O | -33.9%
CCOC(=O)C1CCN(C(=O)COC(=O)c2oc3ccc(OC)cc3c2C)CC1 | -55.6%
Cc1cc(NC(=O)CSc2nc(=O)n(CCCN(C)C)c3c2CCCC3)no1 | -7.06%
CCOC(=O)Nc1cccc2ccccc12 | 1.14%
CCc1nn(CCCN2CCN(c3cccc(Cl)c3)CC2)c(=O)n1CCOc1ccccc1 | -63.2%
CC(C)(C)c1ccc(C(=O)Nc2cccc3c(=O)[nH][nH]c(=O)c23)cc1 | -9.65%
COC(=O)c1cc(-c2c(-c3ccc4c(c3)OCO4)noc2-c2ccsc2)cc([N+](=O)[O-])c1 | 10.7%
C=CCNc1nc(Nc2ccc([N+](=O)[O-])cc2)nc(N2CCCC2)n1 | -23.8%
COc1ccc(CN2CCN(Cc3ccc(C(F)(F)F)cc3)CC2)cc1.O=C(O)C(=O)O | -65.7%
O=C(CN1CCC(NC(=O)Nc2ccccc2)CC1)Nc1ccccc1F | -18.3%
